From PubChem BioAssay AID1345083 (National Center for Advancing Translational Sciences (NCATS), 2018)
About 6,200 (6.6%) of roughly 94,000 compounds were called active. About 31% were inconclusive and are not listed. Calls follow the shape of the dose curve; as a rule, active = well fitted inhibition curve with a large enough effect; inconclusive = small, poorly fitted or top-dose-only effect; inactive = flat fitted curve, though single readings scatter. For the sample, actives were picked, then their nearest neighbours and some compounds at random.

experiment: Cytotoxic Profiling in HEK 293 Cell Line of Diverse Libraries Using Quantitative High-Throughput Screening; conditions: HEK 293 viability, ATP luminescence (CellTiter-Glo), 48-72 h; series mostly up to 115 µM; activity change, negative = cytotoxicity: at the top concentration; also: nearly all actives have a fitted effect of over 60% in size
Procedure, shortened: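 qHTS cytotoxicity; HEK 293, 250 cells/well; compound pinned; 48 or 72 hr, 37 degree Celsius, 5% CO2, 95% humidity; CellTiter-Glo, 10 min RT; luminescence (ATP).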
% is scaled to controls: 0 for no effect and ±100 for the full control effect; potency is read from the fitted curve at half-maximal effect.

Row | Structure (SMILES) | Potency | activity change, negative = cytotoxicity | outcome
1 | O=C(NC1CCCc2c1[nH]c1c(Cl)cccc21)c1ccco1 (centres undefined) | 44.7 µM (active) | – | –
2 | COCC(=O)N1CCC(C(=O)N2CCCC(c3nc4ncccc4[nH]3)C2)CC1 (centres undefined) | – | – | inactive
3 | CCc1cc(=O)n(CC(=O)Nc2cccc(C(C)=O)c2)c(-c2ccccc2)n1 | 25.1 µM (active) | – | –
4 | Cc1noc(C)c1[S+](=O)([O-])N1CCC(C(=O)N2CCC(c3nc4ccncc4[nH]3)C2)CC1 (centres undefined) | – | -0.958% (inactive) | –
5 | Cc1cc(=O)n(CC(=O)N2C[C@H](CO)C[C@H](CN(C)C)C2)nc1C | – | -2.93% (inactive) | –
6 | COc1ccc(CNC(=O)C[C@@H]2CCNC[C@@H]2Cc2cc(-c3ccc(C(C)(C)C)cc3)on2)cc1OC | 25.1 µM (active) | – | –
7 | O=C(c1c(OCC2CC2)cc(=O)n2c1CCOCC2)N1CCCCCC1 | – | -9.09% (inactive) | –
8 | COc1cccc(CNC(=O)c2cc(-c3ccc(Cl)nc3)nc3c2cnn3C)c1 | – | -8.6% (inactive) | –
9 | O=C(NCc1cccnc1)C1CCCN(c2ccnc3ccnn23)C1 (centres undefined) | – | -27.3% (inactive) | –
10 | CC(C)c1noc(-c2cn(C3CCN(C(=O)c4ccc(N(C)C)cc4)C3)nn2)n1 (centres undefined) | 31.6 µM (active) | – | –
11 | CNC(=O)c1cc(C2CC2)nc2onc(C3CCN(C(=O)Nc4ccccc4)C3)c12 (centres undefined) | – | -12.7% (inactive) | –
12 | Cc1ccccc1C(=O)NCc1c[nH]c2ncccc12 | – | -4.04% [at 172 µM] (inactive) | –
13 | CN(C)C[C@@H]1CN(c2ncccn2)C[C@H]1NC(=O)c1cc(Cl)ccc1F | – | 2.99% (inactive) | –
14 | CN(C)CCN(C)C(=O)c1ccc2c(c1)NC(C)(COc1ccc3[nH]ccc3c1)CO2 (centres undefined) | 112 µM (active) | – | –
15 | CCOCc1nc(C2CCCN(C(=O)NC(C)C)C2)no1 (centres undefined) | – | 6.9% (inactive) | –
16 | O=C1Nc2cnccc2C2(CCN(C(=O)c3ccccc3F)C2)O1 (centres undefined) | – | -11.1% [at 172 µM] (inactive) | –
17 | CC/C=C(\C)CN1CCC2(CC1)Cc1ccccc1CNC2=O | – | -25.4% (inactive) | –
18 | COC(=O)[C@@H]1Cc2ncn(Cc3ccc(Cl)cc3)c2CN1S(=O)(=O)c1ccc(C(C)=O)cc1 | – | -1.59% (inactive) | –
19 | C=CCN1C[C@@H]2CN(C(=O)CCc3cccc(OC)c3)C[C@]2(C(=O)O)C1 | – | -5.09% (inactive) | –
20 | COCC(=O)Nc1ccc2c(c1)CN(Cc1ccccc1F)C(=O)C(C)O2 (centres undefined) | – | -28.2% (inactive) | –
21 | COc1ccc(C(=O)N2CC(c3nnc(-c4ccncc4)o3)C3(CCOCC3)C2)cn1 (centres undefined) | – | -1.02% (inactive) | –
22 | COc1ccc(CN2CCC3(CC2)COc2ccccc2CN3)cc1 | – | 3.7% (inactive) | –

Row | Structure (SMILES) | Potency | activity change, negative = cytotoxicity | outcome
23 | Cc1c(-c2ccc(F)cc2)[nH]c2ccc(CNC(=O)c3ccc(CO)o3)cc12 | 31.6 µM (active) | – | –
24 | CS(=O)(=O)c1ccc(CN2CCC[C@H]2c2nc(-c3ccc(N4CCC(C(N)=O)CC4)nc3)no2)cc1 | – | -12.9% (inactive) | –
25 | CNC(=O)[C@@H](Cc1ccccc1)N1CCC[C@H]1C(=O)NCC1CC1 | – | -15% [at 172 µM] (inactive) | –
26 | Cc1ccc(CC(=O)N2CCC(Cc3nc(-c4cnccn4)no3)CC2)cc1 | – | -11% (inactive) | –
27 | O=C(Nc1ccccc1)N1CCc2nc(-c3ccccc3)nc(-c3ccc(Cl)cc3)c2C1 | – | – | inactive
28 | CN(C(=O)NCc1ccccc1)C1CCc2nn(CC3CC3)c(=O)n2CC1 (centres undefined) | – | -7.23% (inactive) | –
29 | COCCN(C)Cc1ccc(CC2CCN(C(=O)C3(c4ccc(OC)cc4)CC3)CC2)cc1 | 39.8 µM (active) | – | –
30 | CCCNC(=O)C(NC(=O)c1cccc(C)c1)C1CCN(C(=O)CCc2ccccc2)CC1 (centres undefined) | – | -7.6% (inactive) | –
31 | O=C(Nc1ccc([C@H]2OCC(=O)N(C3CCOCC3)[C@@H]2CO)cc1)c1ccc(F)c(Cl)c1 | – | -13% (inactive) | –
32 | CC(=O)N1CCC(c2nnc3n2C(C(=O)NCCCc2ccccc2)CC3)CC1 (centres undefined) | – | -5.15% (inactive) | –
33 | O=C(NCc1ccc2c(c1)OCO2)C1CCCN(Cc2cccc(-c3cccs3)c2)C1 (centres undefined) | 28.2 µM (active) | – | –
34 | CCOC(=O)c1cccc(NC(=O)c2ccc3c(c2)N(C)C2CCCCN2C3=O)c1 (centres undefined) | 35.5 µM (active) | – | –
35 | Cc1ccc(-c2ccc3nnc(CNC(=O)c4ccncc4)n3n2)cc1C | – | -5.77% (inactive) | –
36 | CC(C)Oc1cccc(-c2n[nH]c3c2CC(=O)N(Cc2ccccc2)C3)c1 | – | -22.1% [at 172 µM] (inactive) | –
37 | CC(=O)N1CCCN(C(=O)C2CCCCN2Cc2ccc(-c3ccsc3)cc2)CC1 (centres undefined) | – | – | inactive
38 | CC(c1cccs1)N(C)Cc1ccncc1 (centres undefined) | – | -4% [at 172 µM] (inactive) | –
39 | Cc1noc(C)c1S(=O)(=O)N1CCC(c2noc(-c3ccccn3)n2)C1 (centres undefined) | – | -0.0231% (inactive) | –
40 | COc1ccc(CC(=O)N2CCC(Cc3nc(-c4ccccc4)no3)CC2)cc1OC | 35.5 µM (active) | – | –
41 | C=CCNC(=O)C[C@@H]1CCN(C(=O)c2cccnc2)C[C@@H]1CC | – | – | inactive
42 | COC(=O)[C@H](Cc1ccc(OC)cc1)NC(=O)[C@H]1CN(S(=O)(=O)c2ccccc2)CCN1C(C)=O | – | -2.68% (inactive) | –
43 | COCCc1noc(CC2CCOC3(CCN(C(=O)C4CCCC4)CC3)C2)n1 (centres undefined) | – | -15.6% (inactive) | –
44 | CNC(=O)c1cc(C2CC2)nc2c1c(C1CCN(C(=O)C(C)C)C1)nn2C (centres undefined) | – | -22% (inactive) | –

Row | Structure (SMILES) | Potency | activity change, negative = cytotoxicity | outcome
45 | Fc1ccc(CN2CC(Oc3ccc(F)cc3F)C2)cc1 | – | -5.88% (inactive) | –
46 | O=C(Cc1cccnc1)N1CCc2onc(-c3ccc(F)c(F)c3)c2C1 | – | -5.33% (inactive) | –
47 | COc1cccc(CNC(=O)Cn2ccn3nc(-c4ccc(F)cc4)c(CO)c3c2=O)c1 | – | -4.92% (inactive) | –
48 | Cn1ncc2c(C(=O)NCc3ccc4c(c3)OCO4)cc(-c3ccc(Cl)nc3)nc21 | – | -2.46% (inactive) | –
49 | COc1ccccc1-c1nnc2ccc(C(=O)NC3CC3)cn12 | – | -6.24% [at 172 µM] (inactive) | –
50 | Cc1ccc(-c2cc(N3CCC(CNC(=O)c4ccc(N(C)C)cc4)CC3)n[nH]2)cc1 | – | -2% (inactive) | –
51 | Cc1ccc([S+](=O)([O-])N2CCC3(CC2)CC(=O)N(c2ccccc2)c2ccccc2O3)cc1 | 25.1 µM (active) | – | –
52 | COc1ccc2nc([C@H]3CCN(Cc4ccc(NC(C)=O)cc4)C3)[nH]c2c1 | – | – | inactive
53 | O=C(NCC1CCNCC1)c1ccc(C2CCNC2)cc1 (centres undefined) | – | -14.4% (inactive) | –
54 | COc1ccccc1-c1cccc(C(=O)N2CCC[C@H]2C(=O)N(C)C)c1 | – | -0.487% (inactive) | –
55 | O=C(c1ccccn1)N1CCCC(c2nc(CCOCC3CCOCC3)no2)C1 (centres undefined) | – | -18.8% (inactive) | –
56 | COc1ccc(CC(=O)NC2CCN(Cc3ccc(-c4ccccc4OC)cc3)C2)cc1 (centres undefined) | 39.8 µM (active) | – | –
57 | CCCNC(=O)NC1CCN(C(=O)N2CC3CC(C2)[C@H]2CCCC(=O)N2C3)CC1 (some centres undefined) | – | 1.71% (inactive) | –
58 | OCc1cccc(-c2cc(C3=CCOCC3)c3cncn3c2)c1 | – | -21.3% [at 172 µM] (inactive) | –
59 | CCOC(=O)C1(Cc2ccc(F)cc2F)CCCN(Cc2cccc(OC)c2O)C1 (centres undefined) | 39.8 µM (active) | – | –
60 | COc1cc(=O)n2c(c1C(=O)Nc1ccc(Cl)c(F)c1)CCCC2 | – | -15.7% (inactive) | –
61 | O=C1c2c(nc(COc3ccccc3)n2Cc2ccccc2)NCCN1Cc1cccc(Cl)c1 | 31.6 µM (active) | – | –
62 | COc1ccc(CCC(=O)N2C[C@@H](Oc3ccccc3)C[C@H]2C(=O)N2CCOCC2)cc1 | – | -0.714% (inactive) | –
63 | CCNC(=O)C1C(c2cccc(NC(=O)c3cccc(C)c3)c2)OC(=O)N1Cc1cccc(Cl)c1 (centres undefined) | 28.2 µM (active) | – | –
64 | CCn1cnnc1CC1CCN(C(=O)c2cc(-c3ccc(F)cc3)nc3ccccc23)CC1 | – | -31.2% (inactive) | –
